Test results: PubChem BioAssay (NCI)
Values joined by “and” are separate entries in the source; they are usually repeats but may differ in a detail not shown here. Equal entries are not always repeated. Compounds without any hit were thinned out: in the full panel of roughly 79,000, 15% have a hit. Some compounds were tested as several samples or in several runs, with calls that do not always agree. Active and inactive are the calls of the source. No stated cut-off is given here; in the data, active means growth inhibition above about 70%; inactive means the rest.

Legend:
[1] = NCI Yeast Anticancer Drug Screen. Data for the rad50 strain (AID 155);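 further: 0% = growth of vehicle-only cultures of the same strain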; settings: S. cerevisiae rad50 strain growth inhibition, stronger effect = higher value
Outline: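 Cells are treated with compound, grown, and their growth is then scored against vehicle-only cultures of the same repair-deficient yeast strain.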

[2] = NCI Yeast Anticancer Drug Screen. Data for the mec2-1 strain (AID 157); settings: S. cerevisiae mec2-1 strain, stronger effect = higher value
Outline: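 Cells of the genetically defined mec2-1 yeast strain are incubated with test compound. Inhibition of growth is calculated against vehicle-treated controls.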

[3] = NCI Yeast Anticancer Drug Screen. Data for the sgs1 mgt1 strain (AID 161);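 further: 0% = growth of cultures given vehicle only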; settings: S. cerevisiae sgs1 mgt1 strain, stronger effect = higher value
Outline: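 Test agents were incubated with a DNA-repair-mutant yeast strain. Growth was then read and compared against vehicle-treated controls.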

[4] = NCI Yeast Anticancer Drug Screen. Data for the cln2 rad14 strain (AID 165);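 further: 0% = growth equal to vehicle treated cultures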; settings: S. cerevisiae cln2 rad14 strain, stronger effect = higher value
Outline: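 The screen exposed genetically defined yeast (cln2 rad14) to test compounds and scored growth inhibition relative to vehicle-treated controls.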

[5] = NCI Yeast Anticancer Drug Screen. Data for the bub3 strain (AID 167); settings: S. cerevisiae bub3 mutant strain, stronger effect = higher value
Outline: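 Part of a panel of yeast mutants defective in DNA damage repair or cell cycle regulation. Each strain is grown with compound, and inhibition is calculated relative to solvent-treated cultures.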

[6] = NCI Yeast Anticancer Drug Screen. Data for the mlh1 rad18 strain (AID 175); settings: S. cerevisiae mlh1 rad18 strain growth inhibition, stronger effect = higher value
Outline: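 Compound-treated yeast growth, normalised to vehicle controls. Strain bears defined DNA repair mutations.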

[7] = at 5.0 µM (retest, dose inferred, filed as 0.5)
[8] = at 50.0 µM (retest, dose inferred, filed as 5.0)

SMILES | growth inhibition [1, 7] | growth inhibition [1, 8] | growth inhibition ([1]; at 50.0 µM) | growth inhibition [2, 7] | growth inhibition [2, 8] | growth inhibition ([2]; at 50.0 µM) | growth inhibition [3, 7] | growth inhibition [3, 8] | growth inhibition ([3]; at 50.0 µM) | growth inhibition [4, 7] | growth inhibition [4, 8] | growth inhibition ([4]; at 50.0 µM) | growth inhibition [5, 7] | growth inhibition [5, 8] | growth inhibition ([5]; at 50.0 µM) | growth inhibition [6, 7] | growth inhibition [6, 8] | growth inhibition ([6]; at 50.0 µM)
Oc1cc2c(cc1C(c1ccc3c(c1)OCO3)N1CCN(C(c3ccc4c(c3)OCO4)c3cc4c(cc3O)OCO4)CC1)OCO2 (stereo unspecified) | 2% (inactive) | 98% (active) | 81.9% (active) | -1% (inactive) | 99% (active) | 92.8% (active) | 8% (inactive) | 98% (active) | 78.2% (active) | 8% (inactive) | 49% (inactive) | 24.4% (inactive) | 2% (inactive) | -1% (inactive) | 54.2% (inactive) | 3% (inactive) | 94% (active) | 93.2% (active)
CCN1/C(=C/C=C/C=C/c2sc3ccccc3[n+]2CC)Sc2ccccc21 | 97% (active) | 25% (inactive) | 56.1% (inactive) and 66.5% (inactive) | 98% (active) | 28% (inactive) | 64.7% (inactive) and 70.8% (active) | 96% (active) | 11% (inactive) | 79.5% (active) and 58.2% (inactive) | 93% (active) | 28% (inactive) | 67.7% (inactive) and 65.2% (inactive) | 97% (active) | 1% (inactive) | 53.8% (inactive) and 52.5% (inactive) | 96% (active) | 14% (inactive) | 54.5% (inactive) and 43.6% (inactive)
CCCCCCCCCCCCOC(=O)C(C)OC(C)=O (stereo unspecified) | 1% (inactive) and 2% (inactive) | 99% (active) and 97% (active) | 98.8% (active) and 98.9% (active) | -1% (inactive) and 1% (inactive) | 99% (active) and 98% (active) | 98.5% (active) and 98.8% (active) | 2% (inactive) and 5% (inactive) | 99% (active) | 99.2% (active) and 7.6% (inactive) | -1% (inactive) and 5% (inactive) | 97% (active) and 92% (active) | 98.8% (active) and 96.5% (active) | 1% (inactive) | 99% (active) and 96% (active) | 98% (active) and 99.1% (active) | -10% (inactive) and 2% (inactive) | 99% (active) | 98.7% (active) and 99% (active)
O=[N+]([O-])Cc1cnc2nncn2n1 | -6% (inactive) | 96% (active) | 86.3% (active) | -9% (inactive) | 97% (active) | 98.4% (active) | 2% (inactive) | 96% (active) | 99.2% (active) | 2% (inactive) | 53% (inactive) | 24.2% (inactive) | -27% (inactive) | 99% (active) | 38.5% (inactive) | -12% (inactive) | 97% (active) | 87.5% (active)
CC(=O)Nc1nc([N+](=O)[O-])c(C(C)C)s1 | 4% (inactive) | 1% (inactive) | 10.1% (inactive) | -2% (inactive) | 4% (inactive) | 10.6% (inactive) | 3% (inactive) | 4% (inactive) | -1.85% (inactive) | -6% (inactive) | -4% (inactive) | 1.55% (inactive) | -3% (inactive) | 9% (inactive) | -7.8% (inactive) | 5% (inactive) | 15% (inactive) | 18.2% (inactive)
O=C(NNC(=O)c1ccccc1O)c1ccccc1O | 4% (inactive) | 14% (inactive) | 56.1% (inactive) | 2% (inactive) | 34% (inactive) | 37.3% (inactive) | 8% (inactive) | 32% (inactive) | 61% (inactive) | -4% (inactive) | -2% (inactive) | 35.9% (inactive) | 2% (inactive) | 19% (inactive) | 74.2% (active) | 5% (inactive) | 33% (inactive) | 49.8% (inactive)
O=C(CC1=Nc2nnc(CCCCCCCc3nnc4n3C(=O)C(CC(=O)c3ccc5ccccc5c3)=N4)n2C1=O)c1ccc2ccccc2c1 | 1% (inactive) | 85% (active) | 17.9% (inactive) | 1% (inactive) | 92% (active) | 9.85% (inactive) | -2% (inactive) | 93% (active) | 18.4% (inactive) | 6% (inactive) | 85% (active) | 82.1% (active) | 6% (inactive) | 88% (active) | 1.75% (inactive) | 3% (inactive) | 37% (inactive) | 26.9% (inactive)
